Measurements from ChEMBL document CHEMBL1961873, “Compounds: GSK PKIS; Assays: Nanosyn kinase panel” (2012).

Legend:
[1] = target: T1, Inhibitor of nuclear factor kappa-B kinase subunit epsilon (Homo sapiens) (UniProt Q14164); settings: at 1 µM;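 further: reported values are averaged percent inhibition figures against human IKKε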
T1 sequence (whole entry): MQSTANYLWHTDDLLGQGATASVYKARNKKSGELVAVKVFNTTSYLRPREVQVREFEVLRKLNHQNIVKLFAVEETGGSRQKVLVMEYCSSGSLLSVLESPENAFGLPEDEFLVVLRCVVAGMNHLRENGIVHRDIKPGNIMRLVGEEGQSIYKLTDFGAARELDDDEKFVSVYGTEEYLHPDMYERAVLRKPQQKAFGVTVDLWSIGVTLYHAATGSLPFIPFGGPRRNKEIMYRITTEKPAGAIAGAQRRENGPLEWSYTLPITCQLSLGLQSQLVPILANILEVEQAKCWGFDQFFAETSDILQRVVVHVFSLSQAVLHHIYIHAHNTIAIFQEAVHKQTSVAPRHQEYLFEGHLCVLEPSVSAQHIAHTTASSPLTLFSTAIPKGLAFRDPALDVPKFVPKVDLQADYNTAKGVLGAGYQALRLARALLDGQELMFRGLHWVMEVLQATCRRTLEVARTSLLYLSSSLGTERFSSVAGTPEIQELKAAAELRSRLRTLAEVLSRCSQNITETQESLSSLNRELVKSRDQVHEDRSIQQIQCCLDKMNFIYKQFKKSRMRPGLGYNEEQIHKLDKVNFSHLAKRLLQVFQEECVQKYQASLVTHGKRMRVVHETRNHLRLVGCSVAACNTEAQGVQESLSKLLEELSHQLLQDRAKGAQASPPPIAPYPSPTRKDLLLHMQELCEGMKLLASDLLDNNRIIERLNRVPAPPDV

[2] = target: T2, Serine/threonine-protein kinase Nek1 (Homo sapiens) (UniProt Q96PY6); settings: at 0.1 µM
T2 sequence (whole entry): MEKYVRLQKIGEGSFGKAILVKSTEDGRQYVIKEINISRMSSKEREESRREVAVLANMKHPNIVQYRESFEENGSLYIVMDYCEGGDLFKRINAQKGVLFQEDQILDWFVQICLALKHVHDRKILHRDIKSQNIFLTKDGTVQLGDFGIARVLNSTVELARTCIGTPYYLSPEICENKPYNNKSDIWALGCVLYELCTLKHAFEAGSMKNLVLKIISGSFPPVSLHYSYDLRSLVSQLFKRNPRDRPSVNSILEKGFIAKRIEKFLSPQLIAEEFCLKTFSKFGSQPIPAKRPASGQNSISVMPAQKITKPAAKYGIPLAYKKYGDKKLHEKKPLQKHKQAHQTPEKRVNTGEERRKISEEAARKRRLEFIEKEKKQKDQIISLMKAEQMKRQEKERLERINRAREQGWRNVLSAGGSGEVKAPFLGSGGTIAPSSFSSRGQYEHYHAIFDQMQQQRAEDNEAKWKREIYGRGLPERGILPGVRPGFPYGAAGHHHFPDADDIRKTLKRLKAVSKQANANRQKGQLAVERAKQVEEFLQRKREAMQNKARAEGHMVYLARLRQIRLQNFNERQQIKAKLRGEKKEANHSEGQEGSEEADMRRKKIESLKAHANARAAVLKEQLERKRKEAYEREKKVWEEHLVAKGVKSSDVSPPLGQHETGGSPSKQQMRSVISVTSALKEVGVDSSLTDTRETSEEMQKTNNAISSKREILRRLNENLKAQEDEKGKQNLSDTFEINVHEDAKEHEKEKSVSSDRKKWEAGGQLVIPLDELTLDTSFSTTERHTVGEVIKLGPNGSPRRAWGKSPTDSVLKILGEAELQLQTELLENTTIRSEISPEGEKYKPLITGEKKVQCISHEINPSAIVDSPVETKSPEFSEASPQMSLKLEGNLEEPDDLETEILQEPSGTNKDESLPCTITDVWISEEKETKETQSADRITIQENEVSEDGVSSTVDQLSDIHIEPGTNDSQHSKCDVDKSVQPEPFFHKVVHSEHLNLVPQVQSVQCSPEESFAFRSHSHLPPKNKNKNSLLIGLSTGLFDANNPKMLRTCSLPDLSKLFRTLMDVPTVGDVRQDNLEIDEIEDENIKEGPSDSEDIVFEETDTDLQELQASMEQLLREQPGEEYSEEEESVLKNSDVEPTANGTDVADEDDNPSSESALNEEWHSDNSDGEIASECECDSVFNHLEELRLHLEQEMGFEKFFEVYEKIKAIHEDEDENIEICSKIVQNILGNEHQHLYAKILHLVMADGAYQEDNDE

[3] = target: T2, Serine/threonine-protein kinase Nek1 (Homo sapiens); settings: at 1 µM
[4] = target: T3, Serine/threonine-protein kinase Nek2 (Homo sapiens) (UniProt P51955); settings: at 0.1 µM
T3 sequence (whole entry): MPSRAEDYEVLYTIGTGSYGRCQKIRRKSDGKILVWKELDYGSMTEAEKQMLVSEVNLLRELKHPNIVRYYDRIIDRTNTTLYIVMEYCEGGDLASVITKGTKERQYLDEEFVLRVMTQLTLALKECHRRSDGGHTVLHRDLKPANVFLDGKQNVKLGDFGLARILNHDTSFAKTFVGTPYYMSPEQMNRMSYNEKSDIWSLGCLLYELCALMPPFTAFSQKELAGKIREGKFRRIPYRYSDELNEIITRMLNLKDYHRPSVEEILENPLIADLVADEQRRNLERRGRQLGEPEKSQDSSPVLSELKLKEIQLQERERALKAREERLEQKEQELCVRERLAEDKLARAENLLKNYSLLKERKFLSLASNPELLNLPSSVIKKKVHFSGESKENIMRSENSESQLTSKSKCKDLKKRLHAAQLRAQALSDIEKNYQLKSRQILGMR

[5] = target: T3, Serine/threonine-protein kinase Nek2 (Homo sapiens); settings: at 1 µM
[6] = target: Serine/threonine-protein kinase Nek6 (Homo sapiens) (UniProt Q9HC98); settings: at 0.1 µM
[7] = target: Serine/threonine-protein kinase Nek6 (Homo sapiens) (UniProt Q9HC98); settings: at 1 µM
[8] = target: Serine/threonine-protein kinase Nek7 (Homo sapiens) (UniProt Q8TDX7); settings: at 0.1 µM
[9] = target: Serine/threonine-protein kinase Nek7 (Homo sapiens) (UniProt Q8TDX7); settings: at 1 µM
[10] = target: T4, Serine/threonine-protein kinase Nek9 (Homo sapiens) (UniProt Q8TD19); settings: at 0.1 µM
T4 sequence (whole entry): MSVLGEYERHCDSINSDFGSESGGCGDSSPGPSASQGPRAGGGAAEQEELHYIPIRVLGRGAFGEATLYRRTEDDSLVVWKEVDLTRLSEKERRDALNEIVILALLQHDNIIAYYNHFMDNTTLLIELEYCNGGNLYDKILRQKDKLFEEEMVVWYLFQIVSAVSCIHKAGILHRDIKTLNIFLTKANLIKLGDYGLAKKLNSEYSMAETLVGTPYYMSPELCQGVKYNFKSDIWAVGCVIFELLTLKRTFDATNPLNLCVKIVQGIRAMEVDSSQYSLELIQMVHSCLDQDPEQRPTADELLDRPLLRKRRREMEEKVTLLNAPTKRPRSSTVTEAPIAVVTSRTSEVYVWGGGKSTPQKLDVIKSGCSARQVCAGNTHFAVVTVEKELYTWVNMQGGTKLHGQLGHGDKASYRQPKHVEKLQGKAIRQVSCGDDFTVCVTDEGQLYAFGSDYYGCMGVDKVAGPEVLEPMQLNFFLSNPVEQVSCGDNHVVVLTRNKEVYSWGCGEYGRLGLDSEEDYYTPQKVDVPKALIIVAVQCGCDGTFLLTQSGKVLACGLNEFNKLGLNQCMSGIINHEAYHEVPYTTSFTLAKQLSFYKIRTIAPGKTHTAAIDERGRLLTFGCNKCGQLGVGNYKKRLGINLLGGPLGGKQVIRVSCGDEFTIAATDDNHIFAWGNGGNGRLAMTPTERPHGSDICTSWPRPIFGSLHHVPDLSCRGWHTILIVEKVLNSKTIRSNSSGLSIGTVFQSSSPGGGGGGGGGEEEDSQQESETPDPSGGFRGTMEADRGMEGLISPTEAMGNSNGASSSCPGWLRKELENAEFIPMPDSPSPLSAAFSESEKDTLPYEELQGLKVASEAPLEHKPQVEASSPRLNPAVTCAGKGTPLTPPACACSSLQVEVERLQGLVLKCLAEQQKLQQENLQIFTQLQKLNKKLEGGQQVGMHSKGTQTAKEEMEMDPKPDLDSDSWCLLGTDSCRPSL

[11] = target: T4, Serine/threonine-protein kinase Nek9 (Homo sapiens); settings: at 1 µM
[12] = target: Serine/threonine-protein kinase PLK1 (Homo sapiens) (UniProt P53350); settings: at 0.1 µM
[13] = target: Serine/threonine-protein kinase PLK1 (Homo sapiens) (UniProt P53350); settings: at 1 µM
[14] = target: T5, Dual specificity protein kinase TTK (Homo sapiens) (UniProt P33981); settings: at 0.1 µM
T5 sequence (whole entry): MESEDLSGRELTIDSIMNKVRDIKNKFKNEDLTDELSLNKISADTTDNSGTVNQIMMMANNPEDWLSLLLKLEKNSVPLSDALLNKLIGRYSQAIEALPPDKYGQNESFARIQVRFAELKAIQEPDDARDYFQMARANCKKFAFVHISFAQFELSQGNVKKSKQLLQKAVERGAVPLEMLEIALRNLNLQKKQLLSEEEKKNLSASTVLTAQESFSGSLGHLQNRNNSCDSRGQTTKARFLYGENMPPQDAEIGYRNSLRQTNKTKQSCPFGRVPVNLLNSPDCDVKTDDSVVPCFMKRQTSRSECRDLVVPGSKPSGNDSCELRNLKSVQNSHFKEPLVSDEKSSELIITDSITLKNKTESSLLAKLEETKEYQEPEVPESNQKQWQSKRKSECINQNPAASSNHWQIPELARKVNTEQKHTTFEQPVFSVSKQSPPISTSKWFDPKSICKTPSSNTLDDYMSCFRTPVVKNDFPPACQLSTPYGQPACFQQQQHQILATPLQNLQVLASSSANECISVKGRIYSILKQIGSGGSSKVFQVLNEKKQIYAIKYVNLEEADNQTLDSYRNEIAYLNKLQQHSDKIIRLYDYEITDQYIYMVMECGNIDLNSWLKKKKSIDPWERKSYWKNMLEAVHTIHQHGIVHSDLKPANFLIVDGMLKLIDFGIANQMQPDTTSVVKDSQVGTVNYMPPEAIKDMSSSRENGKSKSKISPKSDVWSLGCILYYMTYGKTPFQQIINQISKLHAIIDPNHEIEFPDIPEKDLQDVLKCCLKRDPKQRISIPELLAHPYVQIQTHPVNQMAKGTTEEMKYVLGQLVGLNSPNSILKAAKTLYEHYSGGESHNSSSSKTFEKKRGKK

[15] = test system: T6, Receptor-type tyrosine-protein kinase FLT3 (Homo sapiens), P36888 [D835Y]; settings: at 1 µM
T6 sequence (whole entry): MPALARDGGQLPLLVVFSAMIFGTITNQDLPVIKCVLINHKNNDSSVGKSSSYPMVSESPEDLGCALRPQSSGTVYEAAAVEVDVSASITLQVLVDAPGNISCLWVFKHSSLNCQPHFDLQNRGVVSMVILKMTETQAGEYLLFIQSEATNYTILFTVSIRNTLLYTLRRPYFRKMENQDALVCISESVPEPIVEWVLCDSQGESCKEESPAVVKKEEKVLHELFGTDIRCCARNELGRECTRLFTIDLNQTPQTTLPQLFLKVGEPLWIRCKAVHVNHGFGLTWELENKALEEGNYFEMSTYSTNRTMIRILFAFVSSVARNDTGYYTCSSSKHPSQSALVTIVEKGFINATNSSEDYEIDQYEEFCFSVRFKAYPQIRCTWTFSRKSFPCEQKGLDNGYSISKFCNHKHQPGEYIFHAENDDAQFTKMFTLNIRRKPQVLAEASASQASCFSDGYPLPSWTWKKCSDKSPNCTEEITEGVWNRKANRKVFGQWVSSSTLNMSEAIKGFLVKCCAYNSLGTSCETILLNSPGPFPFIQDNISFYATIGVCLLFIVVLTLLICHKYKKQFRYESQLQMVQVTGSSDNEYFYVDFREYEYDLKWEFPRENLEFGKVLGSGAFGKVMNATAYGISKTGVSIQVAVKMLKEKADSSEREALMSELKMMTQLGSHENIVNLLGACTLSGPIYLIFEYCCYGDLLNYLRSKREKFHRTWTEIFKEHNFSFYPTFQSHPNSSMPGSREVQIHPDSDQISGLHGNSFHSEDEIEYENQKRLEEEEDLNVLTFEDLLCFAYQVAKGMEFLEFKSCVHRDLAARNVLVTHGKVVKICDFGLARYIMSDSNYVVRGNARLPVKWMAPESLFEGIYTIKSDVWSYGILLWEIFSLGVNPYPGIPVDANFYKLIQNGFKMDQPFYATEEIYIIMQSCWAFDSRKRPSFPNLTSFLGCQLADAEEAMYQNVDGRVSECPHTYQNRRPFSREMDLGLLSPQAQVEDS

[16] = target: Vascular endothelial growth factor receptor 3 (Homo sapiens) (UniProt P35916); settings: at 0.1 µM
[17] = target: Vascular endothelial growth factor receptor 3 (Homo sapiens) (UniProt P35916); settings: at 1 µM
[18] = target: Macrophage colony-stimulating factor 1 receptor (Homo sapiens) (UniProt P07333); settings: at 0.1 µM
[19] = target: Macrophage colony-stimulating factor 1 receptor (Homo sapiens) (UniProt P07333); settings: at 1 µM
[20] = target: Tyrosine-protein kinase Fyn (Homo sapiens) (UniProt P06241); settings: at 0.1 µM
Chain of Tyrosine-protein kinase Fyn (Homo sapiens) (P06241 2-537 limits assumed): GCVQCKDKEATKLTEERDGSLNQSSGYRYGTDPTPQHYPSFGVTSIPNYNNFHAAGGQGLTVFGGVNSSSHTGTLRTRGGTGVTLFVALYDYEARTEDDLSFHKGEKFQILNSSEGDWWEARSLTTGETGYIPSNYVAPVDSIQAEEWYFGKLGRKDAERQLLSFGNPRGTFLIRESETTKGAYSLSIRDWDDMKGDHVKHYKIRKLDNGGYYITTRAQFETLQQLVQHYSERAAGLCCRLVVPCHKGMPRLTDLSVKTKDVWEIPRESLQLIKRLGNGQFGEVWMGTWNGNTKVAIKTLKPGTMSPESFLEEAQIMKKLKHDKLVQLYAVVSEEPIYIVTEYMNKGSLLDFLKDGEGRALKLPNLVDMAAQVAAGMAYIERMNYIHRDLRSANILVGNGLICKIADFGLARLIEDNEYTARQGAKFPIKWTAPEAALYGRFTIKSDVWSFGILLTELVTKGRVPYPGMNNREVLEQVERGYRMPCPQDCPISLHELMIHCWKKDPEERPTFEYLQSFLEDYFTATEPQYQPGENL

Chain of Serine/threonine-protein kinase PLK1 (Homo sapiens) (P53350 whole entry): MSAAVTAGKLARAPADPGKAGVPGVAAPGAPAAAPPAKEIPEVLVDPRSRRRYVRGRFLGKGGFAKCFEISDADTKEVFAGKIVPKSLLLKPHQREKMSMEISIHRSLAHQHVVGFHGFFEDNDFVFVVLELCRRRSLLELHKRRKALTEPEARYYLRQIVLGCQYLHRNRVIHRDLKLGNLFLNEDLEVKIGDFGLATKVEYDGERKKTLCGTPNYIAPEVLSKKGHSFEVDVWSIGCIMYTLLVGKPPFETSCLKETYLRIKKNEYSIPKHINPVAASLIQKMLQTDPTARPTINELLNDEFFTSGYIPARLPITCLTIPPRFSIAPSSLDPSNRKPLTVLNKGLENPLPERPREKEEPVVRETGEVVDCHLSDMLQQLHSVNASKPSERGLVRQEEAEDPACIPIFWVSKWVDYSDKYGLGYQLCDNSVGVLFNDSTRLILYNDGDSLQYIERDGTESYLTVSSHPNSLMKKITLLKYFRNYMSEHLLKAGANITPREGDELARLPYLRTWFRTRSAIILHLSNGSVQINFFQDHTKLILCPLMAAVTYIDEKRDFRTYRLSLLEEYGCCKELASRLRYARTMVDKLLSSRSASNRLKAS
Chain of Vascular endothelial growth factor receptor 3 (Homo sapiens) (P35916 whole entry): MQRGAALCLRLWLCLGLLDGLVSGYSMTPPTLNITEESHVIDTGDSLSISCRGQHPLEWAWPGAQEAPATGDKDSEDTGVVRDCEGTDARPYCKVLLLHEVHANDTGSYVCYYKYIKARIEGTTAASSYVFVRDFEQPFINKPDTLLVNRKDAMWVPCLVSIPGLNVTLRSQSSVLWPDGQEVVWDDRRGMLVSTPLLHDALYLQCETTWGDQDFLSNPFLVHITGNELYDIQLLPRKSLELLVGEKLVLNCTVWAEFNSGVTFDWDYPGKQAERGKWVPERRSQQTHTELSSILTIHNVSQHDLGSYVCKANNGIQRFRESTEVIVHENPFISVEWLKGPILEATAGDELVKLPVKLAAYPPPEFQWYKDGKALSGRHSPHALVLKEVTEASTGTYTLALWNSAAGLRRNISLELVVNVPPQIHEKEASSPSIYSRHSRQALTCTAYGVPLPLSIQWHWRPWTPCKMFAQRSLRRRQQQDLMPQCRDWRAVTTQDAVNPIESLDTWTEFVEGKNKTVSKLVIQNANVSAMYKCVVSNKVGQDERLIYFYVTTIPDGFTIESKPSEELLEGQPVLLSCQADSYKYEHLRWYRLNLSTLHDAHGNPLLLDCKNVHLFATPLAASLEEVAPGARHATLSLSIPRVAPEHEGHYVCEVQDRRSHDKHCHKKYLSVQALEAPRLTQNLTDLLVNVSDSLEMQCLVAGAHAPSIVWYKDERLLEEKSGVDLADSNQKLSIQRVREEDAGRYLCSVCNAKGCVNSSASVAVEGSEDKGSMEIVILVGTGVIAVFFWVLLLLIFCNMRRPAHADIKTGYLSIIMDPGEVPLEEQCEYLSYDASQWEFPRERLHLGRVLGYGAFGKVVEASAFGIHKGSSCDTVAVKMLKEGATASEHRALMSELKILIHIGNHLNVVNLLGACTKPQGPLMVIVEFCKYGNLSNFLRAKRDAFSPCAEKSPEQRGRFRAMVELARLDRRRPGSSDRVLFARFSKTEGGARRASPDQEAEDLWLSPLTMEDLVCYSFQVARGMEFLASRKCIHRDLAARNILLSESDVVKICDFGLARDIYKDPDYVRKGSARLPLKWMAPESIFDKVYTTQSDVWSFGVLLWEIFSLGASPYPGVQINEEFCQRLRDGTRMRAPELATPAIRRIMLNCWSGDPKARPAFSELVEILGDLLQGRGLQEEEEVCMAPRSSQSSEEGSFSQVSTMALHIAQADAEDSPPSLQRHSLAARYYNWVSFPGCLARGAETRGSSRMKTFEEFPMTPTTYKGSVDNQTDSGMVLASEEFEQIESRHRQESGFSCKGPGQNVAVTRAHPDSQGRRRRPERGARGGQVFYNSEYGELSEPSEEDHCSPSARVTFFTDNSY
Chain of Serine/threonine-protein kinase Nek7 (Homo sapiens) (Q8TDX7 whole entry, looked up): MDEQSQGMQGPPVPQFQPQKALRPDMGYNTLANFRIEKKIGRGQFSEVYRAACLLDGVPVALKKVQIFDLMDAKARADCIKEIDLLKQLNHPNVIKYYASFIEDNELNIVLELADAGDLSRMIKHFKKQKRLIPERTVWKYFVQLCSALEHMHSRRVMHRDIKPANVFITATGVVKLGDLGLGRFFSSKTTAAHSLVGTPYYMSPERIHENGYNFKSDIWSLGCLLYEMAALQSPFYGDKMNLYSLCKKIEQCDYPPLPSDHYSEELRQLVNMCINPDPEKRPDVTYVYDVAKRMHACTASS
Chain of Macrophage colony-stimulating factor 1 receptor (Homo sapiens) (P07333 whole entry): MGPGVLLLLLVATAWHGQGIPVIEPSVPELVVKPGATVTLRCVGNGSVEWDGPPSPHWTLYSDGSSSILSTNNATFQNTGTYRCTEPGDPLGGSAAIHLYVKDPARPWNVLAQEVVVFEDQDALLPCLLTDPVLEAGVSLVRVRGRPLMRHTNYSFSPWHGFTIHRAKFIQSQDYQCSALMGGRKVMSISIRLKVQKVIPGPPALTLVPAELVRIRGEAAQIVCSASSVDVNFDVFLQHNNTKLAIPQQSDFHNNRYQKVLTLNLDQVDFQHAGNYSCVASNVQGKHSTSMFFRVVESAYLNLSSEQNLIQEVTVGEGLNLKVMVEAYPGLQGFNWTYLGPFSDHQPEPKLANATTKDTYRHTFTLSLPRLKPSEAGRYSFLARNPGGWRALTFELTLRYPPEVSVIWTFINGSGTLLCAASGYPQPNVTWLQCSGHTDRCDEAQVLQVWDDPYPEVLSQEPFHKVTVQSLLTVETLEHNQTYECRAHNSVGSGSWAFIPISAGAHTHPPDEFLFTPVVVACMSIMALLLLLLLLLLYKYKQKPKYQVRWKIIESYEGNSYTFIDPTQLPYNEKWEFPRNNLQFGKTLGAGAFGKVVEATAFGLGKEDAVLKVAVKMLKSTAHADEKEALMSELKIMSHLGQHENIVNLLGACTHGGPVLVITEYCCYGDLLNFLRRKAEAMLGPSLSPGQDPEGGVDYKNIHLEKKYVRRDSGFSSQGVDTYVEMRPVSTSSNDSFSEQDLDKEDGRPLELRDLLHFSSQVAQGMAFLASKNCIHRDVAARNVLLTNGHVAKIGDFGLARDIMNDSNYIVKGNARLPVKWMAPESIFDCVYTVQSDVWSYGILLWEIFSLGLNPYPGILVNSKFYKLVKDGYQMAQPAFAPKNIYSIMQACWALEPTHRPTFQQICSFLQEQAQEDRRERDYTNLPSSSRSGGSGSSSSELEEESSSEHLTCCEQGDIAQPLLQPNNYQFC
Chain of Serine/threonine-protein kinase Nek6 (Homo sapiens) (Q9HC98 whole entry): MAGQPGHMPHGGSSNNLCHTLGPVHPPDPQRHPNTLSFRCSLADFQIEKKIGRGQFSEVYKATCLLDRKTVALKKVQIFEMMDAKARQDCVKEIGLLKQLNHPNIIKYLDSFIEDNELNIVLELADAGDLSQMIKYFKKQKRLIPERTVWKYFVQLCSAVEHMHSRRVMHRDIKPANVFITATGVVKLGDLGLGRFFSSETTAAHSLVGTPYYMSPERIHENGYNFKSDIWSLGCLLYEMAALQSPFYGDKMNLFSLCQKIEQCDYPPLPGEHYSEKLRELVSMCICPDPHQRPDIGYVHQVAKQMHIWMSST

Q: How did the inhibition [1] turn out when `Cc1cccc(Nc2ncc(-c3ccccc3)o2)c1` was run?
A: Its inhibition is 6.48%.

Q: And the inhibition [2]?
A: Its inhibition is 4.04%.

Q: And the inhibition [3]?
A: The inhibition was 3.56%.

Q: What about the inhibition [4] of the same compound?
A: Its inhibition is 3.46%.

Q: What about the inhibition [5] of the same compound?
A: Its inhibition is 3.62%.

Q: And the inhibition [6]?
A: The inhibition was 0.75%.

Q: What about the inhibition [7] of the same compound?
A: The inhibition was 2.04%.

Q: And the inhibition [8]?
A: The inhibition was 2.47%.

Q: What about the inhibition [9] of the same compound?
A: The inhibition was 4.58%.

Q: And the inhibition [10]?
A: Its inhibition is 8.57%.

Q: And the inhibition [11]?
A: Its inhibition is 4.73%.

Q: And the inhibition [12]?
A: Its inhibition is 2.24%.

Q: What about the inhibition [13] of the same compound?
A: The inhibition was 6.33%.

Q: And the inhibition [14]?
A: The inhibition was 6.38%.

Q: And the inhibition [15]?
A: Its inhibition is 18.6%.

Q: What about the inhibition [16] of the same compound?
A: Its inhibition is 5.49%.

Q: And the inhibition [17]?
A: The inhibition was 9.11%.

Q: What about the inhibition [18] of the same compound?
A: Its inhibition is 9.54%.

Q: And the inhibition [19]?
A: The inhibition was 25.7%.

Q: What about the inhibition [20] of the same compound?
A: The inhibition was 3.07%.
